# Screens as filed in PubChem BioAssay.
# TDP1 cell noCPT – qHTS for Inhibitors of human tyrosyl-DNA phosphodiesterase 1 (TDP1): qHTS in cells in absence of CPT; DT40 Tdp1-/- hTDP1 cells, no CPT, ATP luminescence, 48 h; Potency, µM (top dose mostly 46.2 µM), without a hit: at the top dose activity change, negative = growth inhibition, usual class: inhibitors; 15% of 420,000 active; AID 686978, 2013; note: potency is the fitted concentration of half-maximal effect; nearly all actives have a fitted effect of over 55% in size
#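 Cells were dispensed at 400 per well, compounds added by pin tool, plates incubated ≥48 hr at 37 °C, then CellTiter-Glo added for 30 min at room temperature before luminescence reading. Line: DT40 Tdp1-/- complemented with hTDP1; camptothecin omitted.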
# HT1080 IDH1KD tx – HT-1080 IDH1 knockdown cell toxicity (counter line). 2% of 360,000 active. HT-1080 IDH1 knockdown viability, ATP luminescence, 48 h. AID 686971. Potency, µM (series often up to 46.1 µM), for inactives: at the top dose activity, negative = toxicity, hits mostly cytotoxic;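 note: potency is the fitted concentration of half-maximal effect; 0% = DMSO wells and -100% = cell-free medium wells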
#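 IDH1KD HT-1080 cells, 750/well, RPMI + 5% FBS; compound pinned after 2 h settling; 48 h, 37 °C; CellTiter-Glo luminescence; % activity normalised to DMSO and no-cell wells; curves fitted, classed by r2 and efficacy.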
# HT1080NT lethal – kills 2HG-producing HT-1080-NT fibrosarcoma cells | HT-1080-NT fibrosarcoma viability, CellTiter-Glo ATP luminescence, 48 h | Potency, µM (highest dose often 46.1 µM), without a hit: at the top dose activity, negative = less viability, hits mostly cytotoxic | 1.6% of 360,000 active;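 note: NT is the 2HG producing partner of a matched IDH1 knockdown line; potency is the fitted concentration of half-maximal effect; 0% = DMSO-treated cells and -100% = media-only wells without cells; nearly all actives have a fitted effect of over 55% in size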
#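 Viability by CellTiter-Glo luminescence after 48 h compound exposure at 37C of HT-1080-NT cells (750/well, RPMI, 5% FBS). % activity scaled between DMSO wells and medium-only wells, then curve-fitted and categorized by curve class.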
# DT40 TDP1 CPT – DT40-hTDP1 cell growth loss with CPT; Potency, µM (top dose mostly 46.2 µM), for the others: top-dose activity change, negative = growth inhibition, usual class: inhibitors; chicken DT40 Tdp1-/-;hTDP1 cells + 20 nM CPT, ATP luminescence, 48 h; 12% of 420,000 active; note: potency is the fitted concentration of half-maximal effect; nearly all actives have a fitted effect of over 55% in size
#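 Cell growth measured by CellTiter-Glo luminescence after a minimum 48 h, 37 C compound exposure with 20 nM CPT in Tdp1-knockout DT40 cells stably expressing hTDP1, seeded 400/well; qHTS titration format.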
# IL1B secr inh – inflammasome signaling inhibition, IL-1 beta readout; THP-1 LPS/ATP IL-1B secretion, AlphaLISA, 16 h; hits give low values; activity change, % at 57.5 µM; 4.7% of 360,000 active; in the data active = activity change below about -50%; inconclusive = mostly about -30% to -49%
#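 THP-1 cells pretreated 1 hr with compounds (up to 57.5 uM final), then stimulated with LPS (250 ng/mL final) plus ATP (1.25 mM final); secreted IL-1B measured by AlphaLISA after 16 hr, decreased signal indicating inhibition.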
# * hit, by the source's call; ? = inconclusive; · = no result shown. Sampled rows, rich in hits. Any-hit rate of the full collection: about 19%. Unless noted, calls come from the whole dose curve; as a rule, active = well fitted curve in the direction sought with a large enough effect; inconclusive = small, poorly fitted or top-dose-only effect, or another doubt; inactive = no such curve, though single readings can be large; an effect the other way counts as inactive or inconclusive. Unless noted, % is set by controls: 0 for no effect and ±100 for the full control effect.
SMILES,TDP1 cell noCPT,HT1080 IDH1KD tx,HT1080NT lethal,DT40 TDP1 CPT,IL1B secr inh
Cn1nc(C(=O)NCC(c2cccs2)N2CCOCC2)c2ccccc2c1=O (stereo not drawn),16µM*,-10%,-8%,26µM*,37
O=C(c1ccco1)N1CCN(S(=O)(=O)c2cccc([N+](=O)[O-])c2)CC1,11%,9%,6%,17%,-5
Cc1ccccc1NC(=O)c1c(NC(=O)c2ccco2)sc2c1CCC(C(C)(C)C)C2 (stereo not drawn),-14%,·,·,-13%,·
CC1CN(C(=O)Nc2ccc(C(=O)NCc3cccc(F)c3)cc2)c2ccccc2S1 (stereo not drawn),18µM*,·,·,?,·
COc1ccc(C2=Nn3c(nnc3-c3cc(C)[nH]n3)SC2)cc1,-29%,-26%,5%,-5%,-3
Cc1ccc(S(=O)(=O)Cn2nnnc2C(c2ccc(F)cc2)N2CCC(C(N)=O)CC2)cc1 (stereo not drawn),2%,15%,-1%,-3%,-2
COc1cccc(Cn2c(=O)c(CCc3ccccc3)nc3cncnc32)c1,?,·,·,-28%,·
CCCCCCCCN1C(=O)[C@H](CC(=O)NCc2cccc(C(F)(F)F)c2)C[C@@]2(C(=O)OCC)CCC=C12,13µM*,?,?,?,-23
Cc1ccc(Cn2ccc(NC(=O)c3noc4c3CCc3ccccc3-4)n2)cc1,-7%,15%,?,-1%,-18
O=C(NCc1ccc2c(c1)OCO2)c1ccc(=O)[nH]c1,?,14%,1%,-3%,16
Cc1ccc(NC(=O)CN2CCN(C(=O)C3CC3)CC2)c(F)c1,-17%,-12%,2%,-17%,-4
N#CC(/C(=N/S(=O)(=O)c1cccs1)c1ccccc1)c1nc2ccccc2[nH]1 (stereo not drawn),7.3µM*,-11%,-2%,-25%,1
Cn1c(SCC(=O)NCc2ccc3c(c2)OCO3)nc2scc(-c3cccs3)c2c1=O,?,1%,-11%,?,22
Cc1sc2c(c1C)c(=O)n(-c1ccc(Cl)cc1)c(=O)n2CC(=O)c1ccccc1,-16%,·,·,-18%,·
CCCC(=O)N1CCC1(C)C(=O)Nc1cc(-c2ccccc2)nn1C (stereo not drawn),-74%,-14%,-2%,?,92
CCC(=O)Nc1ccccc1N1CCN(c2ccc(F)cc2)CC1,?,6%,-1%,21µM*,-26
Cc1ccc(C)c(CS(=O)(=O)c2cn(CC(=O)N(C(C)C)C(C)C)c3ccccc23)c1,12µM*,·,·,15µM*,·
Cc1cc(C)c(S(=O)(=O)Nc2ccnc(-c3cccnc3)n2)c(C)c1,-5%,-5%,0%,-4%,67
COC(=O)c1ccc(/C=C/C(=O)O)cc1,-8%,-5%,7%,-1%,-10
O=C(N/N=C\c1c(O)ccc2ccccc12)c1ccc(Cn2cccn2)o1,5.8µM*,?,?,5.8µM*,74
CCN(C(=O)Cn1c(=O)n(Cc2ccc3c(c2)OCO3)c(=O)c2ccc(C(=O)NC3CCCCC3)cc21)c1cccc(C)c1,16µM*,·,·,15µM*,·
COc1ccc2cc(CN(Cc3ccco3)Cc3nnnn3C3CCCCC3)c(=O)[nH]c2c1,?,?,?,26µM*,-51*
CCCCCC(=O)NC(=S)Nc1cccc(-c2nc3ncccc3o2)c1,0%,19%,27%,-7%,57
Cc1ccc(C(=O)c2cn(Cc3ccccc3C)c3nc(C)ccc3c2=O)cc1,21µM*,·,·,21µM*,·
O=C(/C=C/c1cccc([N+](=O)[O-])c1)NC(=S)Nc1ccc(CN2CCOCC2)cc1,18µM*,0%,5%,16µM*,-94*
SMILES,TDP1 cell noCPT,HT1080 IDH1KD tx,HT1080NT lethal,DT40 TDP1 CPT,IL1B secr inh
CCN(CCCCN1C(=O)c2ccccc2C1=O)c1ccc2c(c1)C(=O)N(C)C2=O,18µM*,9%,8%,?,-2
N#Cc1ccccc1CSc1nnc2ccc3ccccc3n12,?,·,·,-12%,·
CCOC(=O)N1CCN(Cc2nc3cc(NC(=O)c4cccc(C)c4)ccc3n2C(C)C)CC1,0.73µM*,·,·,0.92µM*,·
O=C(CSc1nc(-c2ccco2)cc(C(F)(F)F)n1)Nc1cccnc1,21µM*,?,?,?,22
O=C(NCc1ccccc1)NC1COc2ccccc2C1 (stereo not drawn),-5%,·,·,12%,·
O=C1CC(/C=C/c2ccco2)=Nc2ccccc2N1,?,0%,1%,?,0
COc1cc(Nc2nc3ccccc3n3nnnc23)cc(OC)c1OC,9.2µM*,1%,14%,8.2µM*,-1
COc1ccc(C(=O)Nc2cccc3c2CCCC3)cc1OC,5%,-6%,-4%,-19%,-12
Cc1cc(C)c(CN2CCN(CCCn3ccc(NC(=O)OCc4ccccc4)nc3=O)CC2)c(C)c1,18µM*,-6%,-2%,18µM*,-55*
CC(=O)Nc1ccc(S(=O)(=O)Nc2nc3ccccc3nc2Nc2ccc(N)cc2)cc1,-19%,3%,-8%,3%,9
CCC(C)c1ccccc1NC(=O)c1cccc(-n2cnnn2)c1 (stereo not drawn),-9%,1%,0%,4%,23
CCC/C(O)=C1\C(=O)CC(C)(C)CC1=Nc1ccc(OC)cc1,15µM*,-4%,-15%,?,-20
CCOc1ccc(C(=O)Nc2nc3ccccc3[nH]2)cc1OCC,8.2µM*,-28%,?,21µM*,31
CC(=O)c1cccc(S(=O)(=O)NCC(c2ccco2)N2CCCCC2)c1 (stereo not drawn),16µM*,0%,14%,?,13
COc1ccc(N2CCN(c3cc(C)nc4ccc(OC)cc34)CC2)cc1,23µM*,?,-29%,15µM*,-1
COc1cc(O)ccc1CN1CCc2nnc(C(C)NC(=O)c3cc(F)ccc3F)n2CC1 (stereo not drawn),2%,·,·,5%,·
CC(C)(c1ccccc1)c1ccc(OCCCNCCO)cc1,21µM*,18µM*,?,?,?
COc1ccc(N(CC(=O)NCc2ccc(C)cc2)S(=O)(=O)c2ccccc2[N+](=O)[O-])c(OC)c1,23µM*,-5%,0%,?,?
Cc1c(Cl)ccc2c(C(=O)Nc3cc(C(C)(C)C)on3)cc(-c3ccccn3)nc12,?,1%,-1%,?,49
CCN(CC)c1ccc(N=Cc2ccc(N(CC)CC)cc2O)cc1,?,1%,-2%,?,29
CC(C)C(=O)Nc1c(-c2cccc(Cl)c2)c(=O)c2ccccc2n1C,23µM*,-1%,0%,18µM*,8
